Source: PubChem BioAssay AID1159580 (chemical genetic matrix, 2015)
In all, about 5,500 compounds went through this assay and about 2,000 (36%) were called active. About 18% were inconclusive and are not listed. Cut-off read from the data, not from the text of the source: active = normalized growth mostly below about 0.91 (no sharp cut-off); inconclusive = no clear call, values can overlap the other calls; inactive = mostly above about 0.92. The list shows a part of the results.

Assay: chemical genetic growth profiling, strain panel (AID 1159580);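 note: tested at 20 µM; growth read once vehicle control cultures reached saturation at 30 °C; 1 = growth at the plate median or of vehicle wells; lower values mean less growth of the strain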
Conditions: growth OD

Measured: normalized growth

COC(=O)c1ccccc1-n1cccc1C(=O)OC
inactive: S. cerevisiae deletion strains, locus YAL013W, strain DEP1, hits give low values 0.981 | S. cerevisiae deletion strains, locus YBR229C, strain ROT2, hits give low values 0.975 | S. cerevisiae deletion strains, locus YDL101C, strain DUN1, hits give low values 0.971 | S. cerevisiae deletion strains, locus YDL134C, strain PPH21, hits give low values 0.997 | S. cerevisiae deletion strains, locus YDR150W, strain NUM1, hits give low values 1.01 | S. cerevisiae deletion strains, locus YEL061C, strain CIN8, hits give low values 0.994 | S. cerevisiae deletion strains, locus YGR078C, strain PAC10, hits give low values 0.982 | S. cerevisiae deletion strains, locus YGR229C, strain SMI1, hits give low values 1.02 | S. cerevisiae deletion strains, locus YHR030C, strain SLT2, hits give low values 1.04 | S. cerevisiae deletion strains, locus YHR087W, strain rtc3, hits give low values 0.96 | S. cerevisiae deletion strains, locus YJL187C, strain SWE1, hits give low values 0.996 | S. cerevisiae deletion strains, locus YJR043C, strain POL32, hits give low values 0.993 | S. cerevisiae deletion strains, locus YJR075W, strain HOC1, hits give low values 1.05 | S. cerevisiae deletion strains, locus YLR039C, strain RIC1, hits give low values 0.97 | S. cerevisiae deletion strains, locus YLR058C, strain SHM2 (second series), hits give low values 0.989 | S. cerevisiae deletion strains, locus YLR085C, strain ARP6, hits give low values 1.03 | S. cerevisiae deletion strains, locus YLR262C, strain YPT6, hits give low values 0.973 | S. cerevisiae deletion strains, locus YML094W, strain GIM5, hits give low values 0.957 | S. cerevisiae deletion strains, locus YMR219W, strain ESC1, hits give low values 0.99 | S. cerevisiae deletion strains, locus YMR263W, strain SAP30, hits give low values 1.02 | S. cerevisiae deletion strains, locus YNL153C, strain GIM3, hits give low values 1 | S. cerevisiae deletion strains, locus YNL298W, strain CLA4 (second series), hits give low values 0.988 | S. cerevisiae deletion strains, locus YNL322C, strain KRE1, hits give low values 0.992 | S. cerevisiae deletion strains, locus YNR030W, strain Alg12, hits give low values 0.973 | S. cerevisiae deletion strains, locus YOL006C, strain TOP1, hits give low values 0.969 | S. cerevisiae deletion strains, locus YPL055C, strain LGE1, hits give low values 0.972 | S. cerevisiae deletion strains, locus YPL241C, strain CIN2, hits give low values 0.969 | S. cerevisiae deletion strains, locus YPR135W, strain CTF4, hits give low values 0.943 | S. cerevisiae strains, strain wild type, hits give low values 0.993
